Source: PubChem BioAssay AID1159580 (chemical genetic matrix, 2015)
The campaign covered roughly 5,500 compounds. About 2,000 (36%) were called active. Another 18% or so got no clear call; they are omitted. No stated cut-off is given here; in the data, active means normalized growth mostly below about 0.91 (no sharp cut-off); inconclusive means no clear call, values can overlap the other calls; inactive means mostly above about 0.92. Some of the results follow.

Experiment: chemical genetic growth profiling, strain panel (AID 1159580);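 further: tested at 20 µM; growth read once vehicle control cultures reached saturation at 30 °C; 1 = growth at the plate median or of vehicle wells; lower values mean less growth of the strain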
Conditions: growth OD

Measured: normalized growth

CC(=O)Nc1ccc(O)cc1
inactive: S. cerevisiae deletion strains, locus YJR075W, strain HOC1, active compounds read low 1.06 | S. cerevisiae deletion strains, locus YKL009W, strain mrt4, active compounds read low 0.952 | S. cerevisiae deletion strains, locus YKL085W, strain MDH1 (second series), active compounds read low 0.943 | S. cerevisiae deletion strains, locus YKL085W, strain MDH1, active compounds read low 0.943 | S. cerevisiae deletion strains, locus YKL160W, strain elf1, active compounds read low 1.01 | S. cerevisiae deletion strains, locus YKR001C, strain vps1, active compounds read low 0.982 | S. cerevisiae deletion strains, locus YKR026C, strain gcn3, active compounds read low 1.02 | S. cerevisiae deletion strains, locus YKR091W, strain srl3, active compounds read low 1.01 | S. cerevisiae deletion strains, locus YLL001W, strain dnm1, active compounds read low 0.998 | S. cerevisiae deletion strains, locus YLL026W, active compounds read low 1.02 | S. cerevisiae deletion strains, locus YLL041C, strain sdh2, active compounds read low 1.01 | S. cerevisiae deletion strains, locus YLR027C, strain aat2, active compounds read low 1.01 | S. cerevisiae deletion strains, locus YLR039C, strain RIC1, active compounds read low 0.742 | S. cerevisiae deletion strains, locus YLR058C, strain SHM2, active compounds read low 0.984 | S. cerevisiae deletion strains, locus YLR102C, strain apc9, active compounds read low 0.986 | S. cerevisiae deletion strains, locus YLR113W, strain HOG1, active compounds read low 0.974 | S. cerevisiae deletion strains, locus YLR221C, strain rsa3, active compounds read low 0.989 | S. cerevisiae deletion strains, locus YLR258W, strain gsy2, active compounds read low 1.02 | S. cerevisiae deletion strains, locus YLR262C, strain YPT6 (second series), active compounds read low 1.04 | S. cerevisiae deletion strains, locus YLR262C, strain YPT6, active compounds read low 0.772 | S. cerevisiae deletion strains, locus YLR268W, strain sec22, active compounds read low 0.978 | S. cerevisiae deletion strains, locus YLR320W, strain mms22, active compounds read low 1.01 | S. cerevisiae deletion strains, locus YLR330W, strain CHS5, active compounds read low 0.986 | S. cerevisiae deletion strains, locus YLR342W, strain FKS1 (second series), active compounds read low 1.05 | S. cerevisiae deletion strains, locus YLR342W, strain FKS1, active compounds read low 1.03 | S. cerevisiae deletion strains, locus YLR357W, strain rsc2, active compounds read low 1.02 | S. cerevisiae deletion strains, locus YLR370C, strain arc18, active compounds read low 1.01 | S. cerevisiae deletion strains, locus YLR371W, strain rom2, active compounds read low 0.999 | S. cerevisiae deletion strains, locus YLR384C, strain iki3, active compounds read low 1.01 | S. cerevisiae deletion strains, locus YLR418C, strain cdc73, active compounds read low 1.08 | S. cerevisiae deletion strains, locus YML016C, strain PPZ1, active compounds read low 0.975 | S. cerevisiae deletion strains, locus YML032C, strain rad52, active compounds read low 0.971 | S. cerevisiae deletion strains, locus YML120C, strain ndi1, active compounds read low 1.02 | S. cerevisiae deletion strains, locus YML124C, strain tub3, active compounds read low 0.972 | S. cerevisiae deletion strains, locus YMR058W, strain fet3, active compounds read low 1.03 | S. cerevisiae deletion strains, locus YMR078C, strain ctf18, active compounds read low 0.986 | S. cerevisiae deletion strains, locus YMR125W, strain sto1, active compounds read low 1.01 | S. cerevisiae deletion strains, locus YMR129W, active compounds read low 1.01 | S. cerevisiae deletion strains, locus YMR205C, strain PFK2, active compounds read low 1.02 | S. cerevisiae deletion strains, locus YMR223W, strain ubp8, active compounds read low 0.98 | S. cerevisiae deletion strains, locus YMR231W, strain pep5, active compounds read low 1.03 | S. cerevisiae deletion strains, locus YMR307W, strain GAS1, active compounds read low 0.876 | S. cerevisiae deletion strains, locus YNL067W, strain RPL9B, active compounds read low 1.04 | S. cerevisiae deletion strains, locus YNL071W, strain lat1, active compounds read low 1.02 | S. cerevisiae deletion strains, locus YNL153C, strain GIM3, active compounds read low 0.998 | S. cerevisiae deletion strains, locus YNL183C, strain NPR1, active compounds read low 0.955 | S. cerevisiae deletion strains, locus YNL209W, strain ssb2, active compounds read low 1.02 | S. cerevisiae deletion strains, locus YNL233W, strain BNI4, active compounds read low 1.03 | S. cerevisiae deletion strains, locus YNL248C, strain rpa49, active compounds read low 0.998 | S. cerevisiae deletion strains, locus YNL250W, strain rad50, active compounds read low 0.937 | S. cerevisiae deletion strains, locus YNL271C, strain bni1, active compounds read low 0.936 | S. cerevisiae deletion strains, locus YNL307C, strain MCK1, active compounds read low 1.01 | S. cerevisiae deletion strains, locus YNL322C, strain KRE1 (second series), active compounds read low 1.02 | S. cerevisiae deletion strains, locus YNR049C, strain mso1, active compounds read low 1.03 | S. cerevisiae deletion strains, locus YNR052C, strain pop2, active compounds read low 0.974 | S. cerevisiae deletion strains, locus YOL006C, strain TOP1, active compounds read low 1.14 | S. cerevisiae deletion strains, locus YOL012C, strain htz1 0.778 | S. cerevisiae deletion strains, locus YOL147C, strain pex11, active compounds read low 0.98 | S. cerevisiae deletion strains, locus YOR001W, strain rrp6, active compounds read low 1.01 | S. cerevisiae deletion strains, locus YOR061W, strain CKA2, active compounds read low 0.972 | S. cerevisiae deletion strains, locus YOR069W, strain VPS5, active compounds read low 0.984 | S. cerevisiae deletion strains, locus YOR070C, strain gyp1, active compounds read low 1.01 | S. cerevisiae deletion strains, locus YOR080W, strain dia2, active compounds read low 1.03 | S. cerevisiae deletion strains, locus YOR083W, strain WHI5, active compounds read low 0.988 | S. cerevisiae deletion strains, locus YOR106W, strain vam3, active compounds read low 1.01 | S. cerevisiae deletion strains, locus YOR136W, strain idh2, active compounds read low 1.01 | S. cerevisiae deletion strains, locus YOR144C, strain elg1, active compounds read low 0.968 | S. cerevisiae deletion strains, locus YOR184W, strain ser1, active compounds read low 0.998 | S. cerevisiae deletion strains, locus YOR231W, strain MKK1, active compounds read low 0.997 | S. cerevisiae deletion strains, locus YOR265W, strain rbl2, active compounds read low 1.02 | S. cerevisiae deletion strains, locus YOR270C, strain vph1, active compounds read low 1.02 | S. cerevisiae deletion strains, locus YOR290C, strain snf2, active compounds read low 1 | S. cerevisiae deletion strains, locus YOR316C, strain cot1, active compounds read low 0.982 | S. cerevisiae deletion strains, locus YPL051W, strain arl3, active compounds read low 1.01 | S. cerevisiae deletion strains, locus YPL055C, strain LGE1, active compounds read low 1 | S. cerevisiae deletion strains, locus YPL078C, strain atp4, active compounds read low 1.01 | S. cerevisiae deletion strains, locus YPL106C, strain sse1, active compounds read low 1.02 | S. cerevisiae deletion strains, locus YPL240C, strain hsp82, active compounds read low 1.02 | S. cerevisiae deletion strains, locus YPL241C, strain CIN2, active compounds read low 0.981 | S. cerevisiae deletion strains, locus YPL256C, strain CLN2, active compounds read low 0.982 | S. cerevisiae deletion strains, locus YPR119W, strain clb2, active compounds read low 0.973 | S. cerevisiae deletion strains, locus YPR163C, strain tif3, active compounds read low 0.992 | S. cerevisiae deletion strains, locus YPR167C, strain met16, active compounds read low 0.972 | S. cerevisiae deletion strains, strain wtn01, active compounds read low 0.967 | S. cerevisiae strains, strain wild type, active compounds read low 0.953
active: S. cerevisiae deletion strains, locus YKL068W, active compounds read low 0.936 | S. cerevisiae deletion strains, locus YNL298W, strain CLA4, active compounds read low 0.897 | S. cerevisiae deletion strains, locus YPR141C, strain kar3, active compounds read low 0.911
